Screening results (PubChem)
Rows were chosen to be rich in hits. Some 28% of all compounds tested hit in one or more screens of this group.
CYP2C19 act: cytochrome P450 2C19 (human) activation. P33261. recombinant CYP2C19, luciferin-H EGE luminescence; active compounds read high; 0 = fully inhibited enzyme, 1 = untreated enzyme. activation factor at 5 µM. 96,000 tested, under 10 active;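 active = activation factor of at least 2 at 5 µM in the primary screen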;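 note: 0 = wells with 2.5 mM tranylcypromine and 1 = vehicle-only wells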
CYP2C9 activ: increases human cytochrome P450 2C9 activity; activation factor at 5 µM; recombinant CYP2C9, luciferin-H conversion, luminescence; active compounds read high; factor 1 = untreated enzyme, 0 = blocked; hit rate 1.4% among 96,000; AID 1024; P11712;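 active = activation factor of 2 or more for CYP2C9 at a 5 µM dose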;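 note: 0 = sulfaphenazole-blocked wells and 1 = vehicle-only wells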
CYP2C9 inh: human CYP2C9 inhibition | P11712 | CYP2C9 Supersomes, luciferin-H conversion, luminescence | inhibition, % at 5 µM | hit rate 20% among 96,000;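 active = blocking of liver enzyme CYP2C9 beyond about 50% at 5 µM, limit read from the data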
PLK1 inh: PLK1 (human) kinase inhibition; hit rate 0.53% among 97,000; AID 619; P53350; recombinant PLK1 kinase, TR-FRET peptide phosphorylation; inhibition, % at 10 µM;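 active = inhibition of 50% or more in the single-concentration screen; inactive = inhibition below 50%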;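 note: 0% = DMSO max control and 100% = H-89 dihydrochloride min control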
Target sequence (P53350 whole entry, looked up): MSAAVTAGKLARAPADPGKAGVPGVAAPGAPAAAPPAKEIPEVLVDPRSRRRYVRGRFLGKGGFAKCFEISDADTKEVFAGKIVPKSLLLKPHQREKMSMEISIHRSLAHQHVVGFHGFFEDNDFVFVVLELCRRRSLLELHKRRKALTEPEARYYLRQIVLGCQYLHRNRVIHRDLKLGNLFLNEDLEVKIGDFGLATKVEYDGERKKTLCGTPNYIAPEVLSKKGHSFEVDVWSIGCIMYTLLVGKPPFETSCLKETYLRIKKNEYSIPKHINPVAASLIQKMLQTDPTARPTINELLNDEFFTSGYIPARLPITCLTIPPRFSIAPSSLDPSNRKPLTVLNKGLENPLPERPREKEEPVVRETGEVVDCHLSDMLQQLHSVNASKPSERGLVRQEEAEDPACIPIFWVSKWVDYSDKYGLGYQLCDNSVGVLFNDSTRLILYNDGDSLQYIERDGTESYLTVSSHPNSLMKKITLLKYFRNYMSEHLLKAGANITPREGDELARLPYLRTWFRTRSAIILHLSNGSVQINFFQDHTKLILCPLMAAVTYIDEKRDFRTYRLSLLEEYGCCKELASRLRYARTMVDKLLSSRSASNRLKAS
CYP2C19 inh: inhibitors of human CYP2C19; P33261; CYP2C19 Supersomes, luciferin-H EGE luminescence, 30 min; inhibition, % at 5 µM; hit rate 21% among 96,000; AID 778;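 active = CYP2C19 inhibition above a set limit at 5 µM in the primary screen, cut at about 50% in these data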;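 note: plate controls were negative control wells for no effect and 2.5 mM tranylcypromine positive control for full effect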
Plk1 PBD FP: blocks phosphopeptide binding to human Plk1 polo box domain | P53350 | inhibition, %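 (tested at about 20 µM)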 | hit rate 0.13% among 97,000 | Plk1 PBD phosphopeptide binding, fluorescence polarization; in the data active = inhibition above about 34%, passing the limit was not always enough
The depositor's hits bear a star; . = no result given.

SMILES	CYP2C19 act	CYP2C9 activ	CYP2C9 inh	PLK1 inh	CYP2C19 inh	Plk1 PBD FP
CCOC(=O)c1c(C)[nH]c(C)c1C(=O)CSc1nc(N)cc(=O)[nH]1	0.8	0.5	49.5	-10.0	23.7	3.5
CCC(C)Oc1cccc(OCCCCN2C(=O)NC(C)(C)C2=O)c1 (stereo not given)	0.3	0.4	59.2*	-13.3	72.4*	-13.0
Cc1ccc(CNC(=O)CSc2nc3n[nH]c(C)c3c(=N)n2-c2cccc(C)c2)cc1	0.3	0.5	53.9*	23.2	65.7*	21.3
COc1ccc(-n2nc(C(=O)Nc3ccc(OC)c(OC)c3)c3c4ccccc4n(C)c3c2=O)cc1	0.9	0.8	20.8	-6.2	9.3	-23.6
Cc1ccc(NC(=O)CCn2nc(C)cc2C)cc1	0.3	1.1	-13.9	-4.7	74.3*	8.5
O=C(NC(=S)NCc1ccccc1)C1CCCCC1	0.8	0.9	13.8	-3.2	21.8	-18.2
COc1ccc(OC)c(S(=O)(=O)N2CCC(C(=O)N3CCN(Cc4ccccc4)CC3)CC2)c1	0.6	0.5	54.9*	-13.2	41.7	-40.2
COC(=O)c1sc(NC(=O)CSc2nncs2)c(C(=O)OC)c1C	0.7	0.3	66.5*	-8.1	27.9	-13.3
Cc1cccc(C(=O)NC(=S)Nc2ccc(S(=O)(=O)N3CCCCC3)cc2)c1	0.8	0.6	44.4	-8.5	22.0	-15.9
CCCC(=O)c1c(NC)cc(C)oc1=O	0.9	1.1	-10.4	-6.2	5.5	7.0
CN(c1ccc(C(=O)NCCSCc2ccccc2)cc1)S(=O)(=O)c1ccccc1	0.6	0.3	68.7*	-2.5	37.0	9.4
Clc1ccc(CSc2nc3ccncc3[nH]2)cc1	0	0.1	88.8*	0.9	97.8*	18.7
COc1ccccc1/C=C/C(=O)c1c2c(c(C)[nH]c1=O)CCCC2	0.8	2.3*	-127.7	-3.5	22.7	-14.0
O=C(c1ccc2c(c1)OCCO2)C1CCN(C(=O)c2ccc(F)cc2)CC1	0.3	0.5	50.3*	-4.8	72.5*	9.6
COCCNC(=O)c1cc2c(=O)n3cccc(C)c3nc2n(Cc2ccncc2)c1=N	0.5	0.6	39.0	-15.7	51.0*	-7.8
O=C(COc1cccc2ccccc12)N1CCN(c2ccccc2)CC1	0	1.7	-71.7	-1.9	95.3*	-7.7
Cc1ccc(C)c2[nH]c(=O)c(C(c3nnnn3Cc3ccco3)N3CCc4ccccc4C3)cc12 (stereo not given)	0	0.2	80.8*	-9.3	95.3*	27.0
O=C1c2ccccc2-c2onc3c(Oc4ccccc4)cc(O)c1c23	0.9	0.3	67.8*	7.2	6.2	-26.4
Cc1cc(C)c(NC(=O)Cn2c(=O)n(Cc3ccco3)c(=O)c3ccccc32)c(C)c1	0.8	0.8	16.5	.	18.9	.
O=C(NCc1ccco1)C1CCCCN1S(=O)(=O)c1ccc(F)cc1 (stereo not given)	0.4	0.7	31.1	-12.7	61.4*	2.4
c1ccc2sc(N3CCOCC3)nc2c1	0.9	1	-4.0	-3.1	13.1	-24.0
COc1cc(N=c2ssnc2Cl)c(OC)cc1Cl	1	0.2	77.8*	-7.1	-4.9	20.6
Cc1c(NC(=O)CN2CC(C)OC(C)C2)c(=O)n(-c2ccccc2)n1C (stereo not given)	1	1.1	-5.7	3.3	0.0	10.2
O=c1[nH]c(N2CCc3ccccc3C2)nc2c1CCCC2	.	.	.	-3.1	.	-18.4
O=C(NCc1ccccn1)c1ccc(Cn2cc(Br)cn2)o1	1	1	0.5	-7.2	4.3	2.1
SMILES	CYP2C19 act	CYP2C9 activ	CYP2C9 inh	PLK1 inh	CYP2C19 inh	Plk1 PBD FP
O=C(CSc1nnc(CNC(=O)c2ccccc2F)o1)c1ccc(Cl)cc1	0.6	0.5	53.5*	-7.0	37.3	-4.2
CCCCCCCCNC(=O)CCNC(=O)c1ccc(C(C)(C)C)cc1	0.4	0.5	51.8*	-13.1	55.4*	-29.7
CC(C)C1Cc2[nH]c(=O)c(C(=O)O)cc2CO1 (stereo not given)	1.1	0.8	20.6	-10.3	-14.9	-2.2
CCOc1ccc(NC(=O)Cn2nnc(C(=O)NCCc3ccc(OC)c(OC)c3)c2N)cc1	0.7	0.2	78.8*	-8.6	31.6	-4.2
COc1ccc(S(=O)(=O)N(C)c2ccc(C(=O)NCCC(C)C)cc2)cc1	0.1	0.1	92.2*	-21.1	85.5*	18.3
CCC(=O)Nc1ccc(-c2nnc(-c3ccccc3)o2)cc1	1	1.1	-5.6	-0.6	-4.1	-13.3
CC(=O)NC(CC(=O)NCC(c1ccco1)N(C)C)c1ccccc1 (stereo not given)	0.8	1	-1.9	-6.0	21.8	-26.1
CC(C)OC(=O)c1cccnc1SCC(=O)N(C)c1ccccc1	0.3	0.7	33.9	-5.3	68.6*	12.3
CCN1c2ccccc2-c2nc3ccccc3n2C1c1ccccn1 (stereo not given)	0.9	0.7	34.1	-8.0	10.3	-32.1
N#Cc1ccc(-c2ccc(F)cc2)nc1SCC(=O)Nc1sc2c(c1C#N)CCC2	1.1	1	-2.6	-26.3	-10.9	5.1
COC(=O)c1ccc2c(=O)n(CCO)c(=S)[nH]c2c1	1.1	0.9	5.1	-7.8	-7.5	16.4
COc1ccc(OC)c(CCNC(=O)C2CCN(c3nnc(-n4cccc4)s3)CC2)c1	0.1	0.3	65.4*	0.1	92.7*	-2.3
CCOC(=O)c1[nH]c2ccccc2c1NC(=O)c1cc(OC)c(OC)c(OC)c1	.	.	.	-8.2	.	-10.5
COCCCn1c(Cc2csc(Nc3ccc(F)cc3)n2)nnc1SCC(N)=O	1	0.8	21.2	-1.0	1.0	-9.8
CCOC(=O)N1CCC(NC(=O)c2cc(C)c3c(C)nn(-c4ccccc4)c3n2)CC1	1	1.1	-13.2	-4.6	1.3	14.0
CCOc1ccc(NC(=O)CN2CCN(CC(=O)Nc3cccc(F)c3)CC2)cc1	0.7	0.8	18.7	.	27.3	.
COc1cc(OC)c(NC2=NCCCCC2)cc1Cl	0.9	1	4.2	-6.9	14.3	-18.4
CCn1c(N2CCN(CC(=O)c3c[nH]c4ccccc34)CC2)nc2c1c(=O)[nH]c(=O)n2C	0.6	0.5	54.0*	-4.8	37.2	10.6
COCCCNC(=O)Cn1nc(-c2ccc(C)cc2)ccc1=O	1	0.8	17.9	-7.5	-0.2	-6.9
CCc1ccc(N/C(SC)=C(/C#N)C(N)=O)cc1	0.7	0.5	49.5	3.4	29.1	-9.4
O=C(Cn1ncc2c(=O)oc3ccccc3c21)NCC1CCCO1 (stereo not given)	1.1	1	-1.6	-21.7	-5.0	12.1
Cc1cc(C)c(OCC(=O)Nc2cccc(O)c2)cc1C	0.3	0.7	34.8	-9.9	75.0*	-5.3
Cc1ccc2c(N)c(C)ccc2c1	0.3	0.9	11.3	-13.2	66.6*	0.9
Clc1ccc(-n2nnnc2-c2cnc(-c3ccncc3)nc2-c2cccs2)cc1	.	.	.	-10.9	.	22.5
c1ccc2c(c1)nc1n2CCS1	0.4	1.2	-19.4	-14.5	62.5*	5.6
